Source: PubChem BioAssay AID1850 (Southern Research Specialized Biocontainment Screening …, 2009)
In all, about 310,000 compounds went through this assay and about 1,000 (0.32%) were called active. The rule behind the calls is not given here. Only a sample is shown. Results with a measured potency or affinity are listed apart.

Test: PhoP regulon inhibitors, Salmonella typhi PhoP promoter GFP reporter, confirmatory (AID 1850);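 note: 0% = induced wells with vehicle and 100% = uninduced wells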
Conditions: fluorescence, 4 h, at 50 µM, hits give high values
For `CN(CCCCN1CCOCC1)Cc1nc(-c2ccc3c(c2)OCO3)no1`, the inhibition was -10.5% (inactive).
In the case of `CCn1cc(C(=O)c2cccs2)c2ccccc21`, the inhibition is reported as -0.847% (inactive).
With `O=C(CSc1nnc(SCc2ccccc2)s1)N/N=C/C=C/c1ccccc1[N+](=O)[O-]` the inhibition was 8.59% (inactive).
For `CCn1cc(C(=O)N2CCN(c3ccccc3F)CC2)c(=O)c2ccc(C)nc21`, the inhibition was -6.12% (inactive).
With `c1ccc(-c2cc(-c3ccncc3)nc3ccc4ccccc4c23)cc1` the inhibition was -9.12% (inactive).
In the case of `Cc1ccc2nc(/C(C#N)=C/c3ccc(-c4cccc([N+](=O)[O-])c4)o3)[nH]c2c1`, the inhibition is reported as -10.4% (inactive).
In the case of `N#C/C(=C\c1ccc([N+](=O)[O-])o1)c1nc2ccccc2[nH]1`, the inhibition is reported as 7.25% (inactive).
For `COC(=O)c1[nH]c2cc(OC)ccc2c1NC(=O)c1ccc2c(c1)OCO2`, the inhibition was -8.72% (inactive).
With `CCc1cc(C(=O)Nc2ccc(OC)nc2)sc1C` the inhibition was 4.89% (inactive).
With `COc1ccc(NC(=O)c2cccs2)cn1` the inhibition was 2.51% (inactive).
In the case of `O=C(Nc1cccnc1)c1ccc(Br)s1`, the inhibition is reported as 12.6% (inactive).
For `CCc1sc(C(=O)Nc2cccnc2)cc1Br`, the inhibition was -8.13% (inactive).
For `O=S(=O)(c1ccc(-c2csc(-c3cccnc3)n2)cc1)N1CCCC1`, the inhibition was 0% (inactive).
For `Cc1cc(C)n(CC(O)Cn2cnc3c2c(=O)n(C)c(=O)n3C)n1` (configuration not stated), the inhibition was -7.83% (inactive).
With `CCN(CC(=O)NCc1ccc(Cl)cc1)C(=O)CSc1cccc(C(F)(F)F)c1` the inhibition was 5.75% (inactive).
In the case of `COc1ccc(C2=NN(CN3C(=O)C(=O)c4ccccc43)C(c3ccc(OC)cc3)C2)cc1` (configuration not stated), the inhibition is reported as -8.46% (inactive).
For `Cc1nc2c(C#N)cnn2c2c1CCN(Cc1ccccc1)N2C`, the inhibition was 0.51% (inactive).
With `Nc1ccc2nonc2c1[N+](=O)[O-]` the inhibition was -75.7% (inactive).
With `Nc1cc(N2CCCCCC2)c2nonc2c1[N+](=O)[O-]` the inhibition was -0.89% (inactive).
With `COCCn1c(=S)[nH]c2cc(C(=O)NCCCN3CCOCC3)ccc2c1=O` the inhibition was -1.91% (inactive).
With `O=C(NC1CCSC1=O)c1cccc(Cl)c1` (configuration not stated) the inhibition was 3.01% (inactive).
In the case of `CCN1/C(=C\C=C\C2=[N+](CC)c3ccccc3C2(C)C)C(C)(C)c2ccccc21`, the inhibition is reported as -46.5% (inactive).
For `CN1/C(=C\C=O)C(C)(C)c2ccccc21`, the inhibition was 1.84% (inactive).
In the case of `O=C(Nc1cc2c3c(c1)CC(=O)N3CCC2)c1cccc(F)c1`, the inhibition is reported as 6.53% (inactive).
For `O=C(c1ccc(F)cc1)c1ccc(N2CCCCC2)cc1`, the inhibition was -11.2% (inactive).
With `CN(CC(=O)Nc1ccc(S(N)(=O)=O)cc1)c1ccccc1` the inhibition was 14.4% (inactive).
For `Cc1ccccc1NC(=O)c1ccccc1O`, the inhibition was 4.26% (inactive).
In the case of `CSc1ccccc1C(=O)Nc1cc(C)ccc1C`, the inhibition is reported as 7.98% (inactive).
In the case of `O=[N+]([O-])c1cccc(-c2cc3ccccc3[nH]2)c1`, the inhibition is reported as -7.23% (inactive).
With `O=C(N/N=C/c1cc2ccccc2[nH]1)c1ccccc1Cl` the inhibition was 12.6% (inactive).
With `COc1ccc(N(CC(=O)N2CCN(c3cc(C)ccc3C)CC2)S(=O)(=O)c2c(C)noc2C)cc1` the inhibition was 4.32% (inactive).
With `CCC(C)NC(=O)C1c2ccccc2C(=O)N(c2ccc(OC)cc2)C1c1ccc(OC)cc1` (configuration not stated) the inhibition was -3.48% (inactive).
In the case of `O=C(N/N=C/c1cc2c(cc1Cl)OCO2)c1ccncc1`, the inhibition is reported as -3.87% (inactive).
For `O=C(N/N=C/c1ccccc1Cl)c1ccncc1`, the inhibition was -2.44% (inactive).
For `Nc1nonc1-n1nnc(C(=O)N/N=C/c2c(Cl)cccc2Cl)c1CSC1=NCCS1`, the inhibition was -8.07% (inactive).
For `Nc1nonc1-n1nnc(C(=O)N/N=C/c2ccc(Br)cc2)c1CSC1=NCCS1`, the inhibition was 6.84% (inactive).
For `O=C(N/N=C/c1cc(Br)c(O)c(Br)c1)c1cccnc1`, the inhibition was 19.1% (inactive).
For `O=C(N/N=C/c1ccc(O)cc1O)c1ccncc1`, the inhibition was 1.18% (inactive).
In the case of `O=C(N/N=C/c1cc2ccccc2nc1Cl)c1ccncc1`, the inhibition is reported as -3.32% (inactive).
For `O=C(N/N=C/c1cc(Br)c(O)c(Br)c1O)c1cccnc1`, the inhibition was -12.7% (inactive).
With `COc1ccc(CNC(=O)CCNS(=O)(=O)c2ccc(Br)s2)cc1` the inhibition was -1.05% (inactive).
In the case of `O=C(CN1C(=O)C2C3C=CC(C3)C2C1=O)Nc1nc(SCc2ccc(Cl)cc2)n[nH]1` (configuration not stated), the inhibition is reported as 3.67% (inactive).
For `O=C(O)COCC(=O)NC1CCN(Cc2ccccc2)CC1`, the inhibition was -0.41% (inactive).
In the case of `CC(CN1CCCCC1)OC(=O)c1ccccc1F` (configuration not stated), the inhibition is reported as -3.63% (inactive).
With `Cc1nn(C(C)C(=O)NC2CCC(C)CC2)c(=O)c2nn(-c3ccccc3)c(C)c12` (configuration not stated) the inhibition was -5.27% (inactive).
For `Cc1ccc(Cl)cc1NC(=O)C1CC(=O)Nc2ncnn21` (configuration not stated), the inhibition was -13% (inactive).
With `Nc1nonc1C(=O)N/N=C/c1cc2c(cc1Br)OCO2` the inhibition was -18.8% (inactive).
In the case of `O=C(C[n+]1ccccc1)N/N=C/c1cc(Br)cc(Br)c1O`, the inhibition is reported as 1.91% (inactive).
In the case of `CNC(=S)N/N=C/c1cc(Br)cc(Br)c1O`, the inhibition is reported as 6.75% (inactive).
In the case of `O=C(N/N=C/c1ccc(Cl)cc1Cl)c1ccncc1`, the inhibition is reported as -12.1% (inactive).
In the case of `O=C1NCCCC1C(=O)N/N=C/c1ccccc1O` (configuration not stated), the inhibition is reported as -6.72% (inactive).
For `Nc1nonc1C(=O)N/N=C/c1ccc(Br)o1`, the inhibition was -7.75% (inactive).
For `O=C(N/N=C/c1coc2ccc(Cl)cc2c1=O)c1ccncc1`, the inhibition was -3.86% (inactive).
In the case of `O=C(N/N=C/c1ccccc1O)NC12CC3CC(CC(C3)C1)C2`, the inhibition is reported as 6.48% (inactive).
With `CCOC(=O)C1CCCCN1Cc1cccc(OC)c1OC` (configuration not stated) the inhibition was -6.91% (inactive).
With `CCC(=O)NC(=S)Nc1ccc(NC(=O)c2ccco2)c(OC)c1` the inhibition was -4.57% (inactive).
For `Cc1cc(=O)c(C(=O)O)nn1-c1cccc(C(F)(F)F)c1`, the inhibition was 3.22% (inactive).
For `Cc1[nH]n(-c2ccccc2)c(=O)c1/C=N/NC(=O)c1ccc(O)cc1O`, the inhibition was 4.8% (inactive).
In the case of `Cc1ccc(C)c(CN2CCC(CNC(=O)CCc3nnc4ccc(N5CCCCC5)nn34)CC2)c1`, the inhibition is reported as -0.65% (inactive).
In the case of `O=C(CSc1nnc(CNC(=O)c2cccs2)o1)Nc1cccc(Cl)c1`, the inhibition is reported as -8.62% (inactive).
With `O=C(CC1SC(N2CCCC2)=NC1=O)Nc1ccc(C(=O)N2CCN(c3cccc(Cl)c3)CC2)cc1` (configuration not stated) the inhibition was -3.88% (inactive).
In the case of `Cc1ccc(S(=O)(=O)N[C@@H](CO)C(=O)N[C@@H](Cc2ccc(O)cc2)C(=O)O)cc1`, the inhibition is reported as 3.35% (inactive).
